Values joined by “and” are separate entries in the source; they are usually repeats but may differ in a detail not shown here. Equal values may be shown once. Inconclusive results are not listed. Active and inactive are the calls of the source. Unless noted, calls follow the shape of the dose curve; as a rule, active = well fitted curve in the direction sought with a large enough effect; inconclusive = small, poorly fitted or top-dose-only effect, or another doubt; inactive = no such curve, though single readings can be large; an effect the other way counts as inactive or inconclusive.
Legend:
[1] = biological target: Cellular tumor antigen p53 (Homo sapiens) (UniProt P04637); assay: Primary qHTS for small molecule compounds that upregulate eGFP-tagged delta133p53alpha (in N-terminal) cells. (AID 2060322); settings: NCI-H358 eGFP-delta133p53alpha fluorescence, 24 h; activation: hits give high values;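 also: series mostly up to about 56 µM; 0% = DMSO vehicle and 100% = reference activator; nearly all actives have a fitted effect of over 75% in size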
Cellular tumor antigen p53 (Homo sapiens), sequence (P04637 whole entry, looked up): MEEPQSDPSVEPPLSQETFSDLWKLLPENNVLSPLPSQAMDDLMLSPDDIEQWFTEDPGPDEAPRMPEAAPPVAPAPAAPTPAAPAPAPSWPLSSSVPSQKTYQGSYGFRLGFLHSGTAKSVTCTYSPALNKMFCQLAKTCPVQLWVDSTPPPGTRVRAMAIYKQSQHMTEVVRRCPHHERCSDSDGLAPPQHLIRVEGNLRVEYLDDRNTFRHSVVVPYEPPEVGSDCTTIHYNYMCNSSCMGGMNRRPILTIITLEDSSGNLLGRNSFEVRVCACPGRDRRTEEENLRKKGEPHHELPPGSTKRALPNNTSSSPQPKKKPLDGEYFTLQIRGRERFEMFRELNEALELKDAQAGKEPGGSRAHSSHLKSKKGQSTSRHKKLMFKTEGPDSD
Outline: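 NCI-H358 cells pre-induced 24 h with 10 ng/ml doxycycline to express N-terminal eGFP-delta133p53alpha, then dosed 24 h at 37C without doxycycline; fixed, Hoechst-stained, GFP intensity by laser scanning cytometry, normalized to DMSO (0%) and 57.5 uM 5-azacytidine (100%).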

[2] = biological target: Cellular tumor antigen p53 (Homo sapiens) (UniProt P04637); assay: Primary qHTS for small molecule compounds that upregulate eGFP-tagged delta133p53alpha (in C-terminal) cells. (AID 2060324);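 also: 0% = DMSO wells and 100% = 57.5 µM 5-azacytidine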
Outline: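 C-terminal eGFP-tagged delta133p53alpha NCI-H358 line; dox-induced (100 ng/ml, 24 h) then plated without dox; compounds pinned in titration, 24 h 37 °C/5% CO2; PFA fix, Hoechst nuclei; GFP by LSC.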

[3] = biological target: Aldehyde dehydrogenase, mitochondrial (Homo sapiens) (UniProt P05091); assay: qHTS for Inhibitors of the Aldehyde Dehydrogenase Family (ALDH2) Validation screens (AID 2061302; active = well fitted inhibition curve with a large enough effect; title and protocol of this record describe different tests; also: potency is read from the fitted curve at half-maximal effect)
[4] = qHTS for Inhibitors of the Aldehyde Dehydrogenase Family (ALDH1A2, ALDH1A3, ALDH2, ALDH3A1) (AID 2061307); also: nearly all actives have a fitted effect of over 50% in size; as to Potency: test system not described further here; potency is read from the fitted curve at half-maximal effect
[5] = biological target: Retinaldehyde dehydrogenase 3 (Homo sapiens) (UniProt P47895); assay: qHTS for Inhibitors of the Aldehyde Dehydrogenase Family (ALDH1A3) Confirmatory screens (AID 2061311); also: nearly all actives have a fitted effect of over 60% in size; also: potency is read from the fitted curve at half-maximal effect
[6] = biological target: Retinaldehyde dehydrogenase 3 (Homo sapiens) (UniProt P47895); assay: qHTS for Inhibitors of the Aldehyde Dehydrogenase Family (ALDH1A3) Validation screen (AID 2061312); also: % is scaled to controls: 0 for no effect and ±100 for the full control effect; nearly all actives have a fitted effect of over 45% in size
[7] = biological target: Retinal dehydrogenase 2 (Homo sapiens) (UniProt O94788); assay: qHTS for Inhibitors of the Aldehyde Dehydrogenase Family (ALDH1A2) Confirmation screens (AID 2061314); also: nearly all actives have a fitted effect of over 65% in size
[8] = BET inhibitor-based combinations targeting novel dependencies in MECOM-rearranged (r) AML: SET-2 cell line (AID 2202231); settings: SET-2 AML cells viability, CellTiter-Glo luminescence, 48 h; viability: hits give low values, series mostly up to about 46 µM;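 also: plate controls were DMSO treated cells for no effect and wells without cells for full effect; nearly all actives have a fitted effect of over 35% in size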
Outline: (§1)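 500 cells/well; 11-pt dose curve; 48 h, standard incubator; CellTiter-Glo luminescence after 15 min RT; DMSO/empty-well normalization; AUC plus Z-AUC (mean-centered within each line).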

[9] = BET inhibitor-based combinations targeting novel dependencies in MECOM-rearranged (r) AML: OCI-AML3 cell line (AID 2202232); settings: Potency: OCI-AML3 viability;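 also: series mostly up to about 46 µM; plate controls were DMSO vehicle wells for no effect and wells without cells for full effect; nearly all actives have a fitted effect of over 35% in size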
Outline: as §1

[10] = BET inhibitor-based combinations targeting novel dependencies in MECOM-rearranged (r) AML: MV-4-11 cell line (AID 2202233);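 also: plate controls were DMSO for no effect and blank wells for full effect; nearly all actives have a fitted effect of over 45% in size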
Outline: (§2)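 Cells were plated at 500 per well and exposed to each drug across an 11-point dose range for 48 hr at standard incubator conditions. Viability was read by CellTiter-Glo luminescence, and activity was expressed as AUC and per-cell-line Z-transformed AUC.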

[11] = BET inhibitor-based combinations targeting novel dependencies in MECOM-rearranged (r) AML: HNT-34 cell line (AID 2202234);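 also: plate controls were vehicle wells for no effect and cell-free wells for full effect; nearly all actives have a fitted effect of over 35% in size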
Outline: as §2

[12] = BET inhibitor-based combinations targeting novel dependencies in MECOM-rearranged (r) AML: UCSD-AML1 cell line (AID 2202235);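 also: series mostly up to about 46 µM; plate controls were DMSO vehicle wells for no effect and blank wells for full effect; nearly all actives have a fitted effect of over 40% in size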
Outline: as §2

[13] = BET inhibitor-based combinations targeting novel dependencies in MECOM-rearranged (r) AML: AML-191 cell line (AID 2202236;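 also: plate controls were vehicle wells for no effect and wells without cells for full effect; nearly all actives have a fitted effect of over 35% in size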)
Outline: as §1

[14] = BET inhibitor-based combinations targeting novel dependencies in MECOM-rearranged (r) AML: AML-194 cell line (AID 2202237;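 also: plate controls were vehicle wells for no effect and wells without cells for full effect; nearly all actives have a fitted effect of over 40% in size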)
Outline: as §1

[15] = biological target: Aldehyde dehydrogenase, mitochondrial (Homo sapiens) (UniProt P05091); assay: qHTS for Inhibitors of the Aldehyde Dehydrogenase Family (ALDH2) Confirmatory screens (AID 2061303; active = well fitted inhibition curve with a large enough effect; title and protocol of this record describe different tests; also: nearly all actives have a fitted effect of over 45% in size; also: potency is read from the fitted curve at half-maximal effect)
[16] = biological target: Aldehyde dehydrogenase 1A1 (Homo sapiens) (UniProt P00352); assay: qHTS for Inhibitors of the Aldehyde Dehydrogenase Family (ALDH1A1) Confirmatory screens (AID 2061316); also: nearly all actives have a fitted effect of over 65% in size; also: potency is read from the fitted curve at half-maximal effect
[17] = biological target: Aldehyde dehydrogenase, mitochondrial (Homo sapiens) (UniProt P05091); assay: qHTS for Inhibitors of the Aldehyde Dehydrogenase Family (ALDH2) Primary screen (AID 2061308);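 also: plate controls were vehicle for no effect and reference inhibitor for full effect; nearly all actives have a fitted effect of over 55% in size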
[18] = biological target: Retinaldehyde dehydrogenase 3 (Homo sapiens) (UniProt P47895); assay: qHTS for Inhibitors of the Aldehyde Dehydrogenase Family (ALDH1A3) Primary screen (AID 2061315);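 also: plate controls were DMSO vehicle for no effect and reference inhibitor for full effect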

NC(Cc1ccc(Cl)cc1)C(=O)O (stereo not given)
inactive: activation [1] -15.1% and -12.2% | Potency [2] | Potency [3]

CCC1(O)CC2CN(CCc3c([nH]c4ccccc34)[C@@](C(=O)OC)(c3cc4c(cc3OC)N(C=O)C3[C@]45CCN4CC=C[C@@](CC)([C@@H](OC(C)=O)[C@]3(O)C(=O)OC)[C@H]45)C2)C1 (stereo not given in full)
inactive: activation [1] 32.1% | Potency [2] | Potency [3]

CC(N)=NCCCC[C@@H](N)C(=O)O
inactive: activation [1] -1.95% | Potency [2] | Potency [3]

CCCCOc1cc(CC2CNC(=O)N2)ccc1OC (stereo not given)
inactive: activation [1] -11.2% | Potency [2] | Potency [3]

C=CCN1CCc2c(cc(O)c(O)c2Br)[C@@H](c2ccccc2)C1
inactive: activation [1] -46.3% | Potency [2] | Potency [3]

CCCCCCCCCCCCCCCCCCN(CCCCCCCCCCCCCCCCCC)CCCN(CCO)CCO
inactive: activation [1] -13.9% | Potency [2] | Potency [3]

CNCC(O)c1ccc(O)c(O)c1 (stereo not given)
inactive: activation [1] 7.34% | Potency [2] | Potency [3]

CN1CCc2cccc3c2C1Cc1ccc(O)c(O)c1-3 (stereo not given)
inactive: activation [1] 49.9% | Potency [2] | Potency [3]

O=c1[nH]c(=S)[nH]c(-c2ccccc2)c1Cc1c(O)ccc2ccccc12
inactive: activation [1] -41.1% | Potency [2] | Potency [3]

CCc1ccc(/C=C2/SC(=S)NC2=O)cc1
inactive: activation [1] -0.0291% | Potency [2] | Potency [3] | Potency [4] | Potency [5] | Potency [6] | Potency [7] | viability [8] 89.4% | Potency [9] | Potency [10] | Potency [11] | Potency [12] | Potency [13] | Potency [14]

Cc1cc(Cn2cnc3c2C[C@@H](C(=O)O)N(C(=O)C(c2ccccc2)c2ccccc2)C3)ccc1N
inactive: activation [1] -13.9% | Potency [2] | Potency [3] | Potency [15] | Potency [7]

CCN1C(=O)C=CC1=O
active: Potency [3] 12.6 µM
inactive: activation [1] -15.7% | Potency [2] | Potency [15] | Potency [4] | Potency [5] | Potency [7] | Potency [16]

Oc1ccc(Cn2cc[nH]c2=S)cc1
inactive: activation [1] -47.8% | Potency [2] | Potency [3] | Potency [15] | Potency [7]

CN1CCC[C@@H]1Cc1c[nH]c2ccc(CCS(=O)(=O)c3ccccc3)cc12
inactive: activation [1] 8.47% and -10.4% and 2.33% | Potency [2] | Potency [3] | Potency [17] | Potency [6]

c1ccc(C(NCCNC(c2ccccc2)c2ccccc2)c2ccccc2)cc1
inactive: activation [1] -16.9% | Potency [2] | Potency [3] | Potency [15] | Potency [4] | Potency [5] | Potency [7] | Potency [16]

N.N.N.N.N.N.N.N.N.N.N.N.N.N.O.O.[Ru+4].[Ru+5].[Ru+5]
inactive: activation [1] 4.58% | Potency [2] | Potency [3] | Potency [15] | Potency [4] | Potency [16]

NC(=S)c1ccc[n+]([C@@H]2O[C@@H](COP(=O)([O-])OP(=O)(O)OC[C@H]3O[C@@H](n4cnc5c(N)ncnc54)[C@H](OP(=O)(O)O)[C@@H]3O)C(O)C2O)c1 (stereo not given in full)
inactive: activation [1] -2.21% | Potency [2] | Potency [3] | Potency [15]
active: Potency [4] 20.1 µM | Potency [16] 25.2 µM

O=C(O)c1ccccc1Nc1cccc(OCc2ccc3ccccc3n2)c1
active: Potency [4] 7.98 µM
inactive: activation [1] -13.1% | Potency [2] | Potency [3] | Potency [6]

CC1=C(C)C(=O)C(CCCCC#CCCCC#CCO)=C(C)C1=O
inactive: activation [1] 18.6% and 0.426% | Potency [2]
active: Potency [3] 5.01 µM | Potency [15] 4.49 µM | Potency [4] 7.12 µM | Potency [5] 0.504 µM | Potency [16] 1.27 µM

Cc1[nH]c(=O)c(C#N)cc1-c1ccncc1
inactive: activation [1] 7.4% and -9.21% and 7.59% | Potency [2] | Potency [3] | Potency [15] | Potency [5] | Potency [7] | Potency [9] | Potency [10] | Potency [11] | Potency [12] | Potency [13] | Potency [14]

N=C(N)c1ccc(N)cc1
inactive: activation [1] -28.3% | Potency [2] | Potency [3] | Potency [15] | Potency [4] | Potency [7]

O=c1ccc2c(OCCCCc3ccccc3)c3ccoc3cc2o1
inactive: activation [1] -37.4% | Potency [2] | Potency [3]
active: Potency [4] 1.12 µM | Potency [5] 12.6 µM

CNC(=O)Oc1ccc2c(c1)[C@]1(C)CCN(C)[C@@H]1N2C
inactive: activation [1] -31.1% and -29.5% and 2.6% | Potency [2] | Potency [3] | Potency [6]
active: Potency [4] 8.96 µM

CCN(CC)CCCCNc1ncc2cc(-c3c(Cl)cccc3Cl)c(NC(=O)NC(C)(C)C)nc2n1
inactive: activation [1] -67.6% and 10% | Potency [2] | Potency [3] | Potency [17] | Potency [6] | Potency [18]

From PubChem BioAssay (NCATS)
